In PubChem BioAssay (NCI):
Values joined by “and” are separate entries in the source; they are usually repeats but may differ in a detail not shown here. Equal values may be shown once. Compounds without any hit were thinned out: in the full panel of roughly 83,000, 20% have a hit.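 In brief: 96-well plates, 48 h treatment, single concentration, percent growth endpoint.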 Active and inactive are the calls of the source. Rule for the calls: active = growth percent below 10; inactive = the rest.

Legend:
Assay in all cases: NCI-60 one-dose screen, 48 h (100 = growth as untreated, 0 = no growth, -100 = all killed)
EKVX NSCLC = system: EKVX NSCLC
SN12C renal = system: SN12C renal
UO-31 renal = system: UO-31 renal
TK-10 renal = system: TK-10 renal
ACHN renal = conditions: 10 µM unless noted
CAKI-1 renal = conditions: 10 µM unless noted
A498 renal = system: A498 renal
CCRF-CEM leukemia = conditions: 10 µM unless noted
MOLT-4 leukemia = system: MOLT-4 leukemia
SR leukemia = system: SR leukemia
RPMI-8226 leukemia = system: RPMI-8226 leukemia
OVCAR-8 ovarian = system: OVCAR-8 ovarian
OVCAR-5 ovarian = system: OVCAR-5 ovarian
OVCAR-4 ovarian = system: OVCAR-4 ovarian
SK-OV-3 ovarian = system: SK-OV-3 ovarian
IGROV1 ovarian = system: IGROV1 ovarian
OVCAR-3 ovarian = system: OVCAR-3 ovarian
HS 578T breast = system: HS 578T breast
NCI/ADR-RES ovarian = system: NCI/ADR-RES ovarian

Measured: growth

Cc1ccc(NC(=O)c2ccc(CN3CCN(C)CC3)cc2)cc1Nc1nccc(-c2cccnc2)n1
inactive: EKVX NSCLC; 10 µM unless noted 84.3% and 90.9% | SN12C renal; 10 µM unless noted 94% and 83.7% | UO-31 renal; 10 µM unless noted 92.4% and 77.6% | TK-10 renal; 10 µM unless noted 110% and 74.9% | ACHN renal 101% and 82.7% | CAKI-1 renal 100% and 102% | A498 renal; 10 µM unless noted 86.3% and 82.5% | CCRF-CEM leukemia 93.4% and 49.7% | MOLT-4 leukemia; 10 µM unless noted 82% and 45.1% | RPMI-8226 leukemia; 10 µM unless noted 87.4% and 38.3% | OVCAR-8 ovarian; 10 µM unless noted 91.6% and 67.7% | OVCAR-5 ovarian; 10 µM unless noted 123% and 97.5% | OVCAR-4 ovarian; 10 µM unless noted 100% and 93.1% | SK-OV-3 ovarian; 10 µM unless noted 106% and 107% | IGROV1 ovarian; 10 µM unless noted 119% and 98.3% | OVCAR-3 ovarian; 10 µM unless noted 110% and 84% | HS 578T breast; 10 µM unless noted 90.1% | NCI/ADR-RES ovarian; 10 µM unless noted 101% and 91.4%
85.4% (inactive) and -22.5% (active): SR leukemia; 10 µM unless noted

CC(=O)/C=C/c1ccc(N(C)Cc2ccc(C(C)(C)C)cc2)cc1
inactive: EKVX NSCLC; 10 µM 106% | SN12C renal; 10 µM 90.6% | UO-31 renal; 10 µM 78.5% | TK-10 renal; 10 µM 115% | ACHN renal 98.4% | A498 renal; 10 µM 87.9% | MOLT-4 leukemia; 10 µM 62.2% | SR leukemia; 10 µM 80.4% | RPMI-8226 leukemia; 10 µM 78.2% | OVCAR-8 ovarian; 10 µM 92.4% | OVCAR-5 ovarian; 10 µM 102% | OVCAR-4 ovarian; 10 µM 85.2% | SK-OV-3 ovarian; 10 µM 98.4% | IGROV1 ovarian; 10 µM 99% | OVCAR-3 ovarian; 10 µM 101% | HS 578T breast; 10 µM 87.1% | NCI/ADR-RES ovarian; 10 µM 86.1%
active: EKVX NSCLC; 100 µM -39.2% | SN12C renal; 100 µM -81.1% | UO-31 renal; 100 µM -100% | TK-10 renal; 100 µM -13.7% | A498 renal; 100 µM -95.6% | CCRF-CEM leukemia -12.1% [100 µM] | MOLT-4 leukemia; 100 µM -38.9% | SR leukemia; 100 µM -29.5% | RPMI-8226 leukemia; 100 µM -49.8% | OVCAR-8 ovarian; 100 µM -54.8% | OVCAR-5 ovarian; 100 µM -72% | OVCAR-4 ovarian; 100 µM -68.9% | SK-OV-3 ovarian; 100 µM -29.8% | IGROV1 ovarian; 100 µM 1.66% | OVCAR-3 ovarian; 100 µM -93.2% | HS 578T breast; 100 µM -33.3% | NCI/ADR-RES ovarian; 100 µM -60.1%

O=C(NCc1ccc(Cn2c(=O)sn(-c3ccc(Cl)cc3)c2=O)cc1)OCc1ccc2c(Cl)cc(Cl)c(O)c2n1
active: NCI/ADR-RES ovarian; 10 µM unless noted 6.82%
inactive: EKVX NSCLC; 10 µM unless noted 44% | SN12C renal; 10 µM unless noted 38.1% | UO-31 renal; 10 µM unless noted 13% | TK-10 renal; 10 µM unless noted 63.7% | ACHN renal 26% | CAKI-1 renal 52.1% | A498 renal; 10 µM unless noted 70.1% | CCRF-CEM leukemia 31.9% | MOLT-4 leukemia; 10 µM unless noted 19.3% | SR leukemia; 10 µM unless noted 51.9% | RPMI-8226 leukemia; 10 µM unless noted 46.8% | OVCAR-8 ovarian; 10 µM unless noted 38.1% | OVCAR-5 ovarian; 10 µM unless noted 74.9% | OVCAR-4 ovarian; 10 µM unless noted 67.3% | IGROV1 ovarian; 10 µM unless noted 49.2% | OVCAR-3 ovarian; 10 µM unless noted 63.7% | HS 578T breast; 10 µM unless noted 69.7%

O=C(O)c1ccccc1Cc1ccc(F)c2ccccc12
inactive: EKVX NSCLC; 10 µM unless noted 107% | SN12C renal; 10 µM unless noted 107% and 97.9% | UO-31 renal; 10 µM unless noted 77.7% and 89.1% | TK-10 renal; 10 µM unless noted 107% and 109% | ACHN renal 99.3% and 102% | CAKI-1 renal 94.9% and 100% | A498 renal; 10 µM unless noted 99.3% and 97.4% | CCRF-CEM leukemia 98.8% and 96.3% | MOLT-4 leukemia; 10 µM unless noted 93.7% and 107% | SR leukemia; 10 µM unless noted 107% and 100% | OVCAR-8 ovarian; 10 µM unless noted 101% and 102% | OVCAR-5 ovarian; 10 µM unless noted 112% and 96.7% | OVCAR-4 ovarian; 10 µM unless noted 110% and 96.6% | SK-OV-3 ovarian; 10 µM unless noted 102% and 122% | IGROV1 ovarian; 10 µM unless noted 113% and 119% | OVCAR-3 ovarian; 10 µM unless noted 98.6% and 108% | HS 578T breast; 10 µM unless noted 95% and 103% | NCI/ADR-RES ovarian; 10 µM unless noted 114% and 110%

CCCCCCCCCCCCCCCC(=O)O[C@@H]1[C@@H](O)[C@@H](O)C([C@H](NC(=O)[C@@H]2C[C@@H](CCC)CN2C)[C@H](C)Cl)O[C@@H]1SC (stereo partly specified)
inactive: EKVX NSCLC; 10 µM unless noted 100% | SN12C renal; 10 µM unless noted 104% | UO-31 renal; 10 µM unless noted 77.2% | TK-10 renal; 10 µM unless noted 115% | ACHN renal 95.4% | CAKI-1 renal 96% | A498 renal; 10 µM unless noted 101% | CCRF-CEM leukemia 101% | MOLT-4 leukemia; 10 µM unless noted 103% | SR leukemia; 10 µM unless noted 98.5% | RPMI-8226 leukemia; 10 µM unless noted 90.9% | OVCAR-8 ovarian; 10 µM unless noted 103% | OVCAR-5 ovarian; 10 µM unless noted 97.1% | OVCAR-4 ovarian; 10 µM unless noted 105% | SK-OV-3 ovarian; 10 µM unless noted 98.2% | IGROV1 ovarian; 10 µM unless noted 101% | OVCAR-3 ovarian; 10 µM unless noted 109% | HS 578T breast; 10 µM unless noted 122% | NCI/ADR-RES ovarian; 10 µM unless noted 112%

Nc1nc(N)c2c(n1)NC(c1cccc(Nc3ccnc4cc(C(F)(F)F)ccc34)c1)CC(c1ccc(F)cc1)=N2 (stereo unspecified)
active: MOLT-4 leukemia; 10 µM unless noted 2.74% | SR leukemia; 10 µM unless noted -7.72% | RPMI-8226 leukemia; 10 µM unless noted 3.03%
inactive: EKVX NSCLC; 10 µM unless noted 47% | SN12C renal; 10 µM unless noted 59.8% | UO-31 renal; 10 µM unless noted 53.7% | TK-10 renal; 10 µM unless noted 91.8% | ACHN renal 75.5% | CAKI-1 renal 47.1% | A498 renal; 10 µM unless noted 78.1% | CCRF-CEM leukemia 25% | OVCAR-8 ovarian; 10 µM unless noted 63.1% | OVCAR-5 ovarian; 10 µM unless noted 108% | OVCAR-4 ovarian; 10 µM unless noted 57.9% | SK-OV-3 ovarian; 10 µM unless noted 63.1% | IGROV1 ovarian; 10 µM unless noted 50.5% | OVCAR-3 ovarian; 10 µM unless noted 26.4% | HS 578T breast; 10 µM unless noted 42.1% | NCI/ADR-RES ovarian; 10 µM unless noted 70.7%

Clc1ccc2c(c1)N(c1ncnc3ccc(-c4cnc5[nH]ccc5c4)cc13)CC2
active: A498 renal; 10 µM unless noted 8.49% | MOLT-4 leukemia; 10 µM unless noted -6.69% | SR leukemia; 10 µM unless noted 1.86% | OVCAR-4 ovarian; 10 µM unless noted 0.279% | IGROV1 ovarian; 10 µM unless noted -24% | HS 578T breast; 10 µM unless noted 1.12%
inactive: EKVX NSCLC; 10 µM unless noted 26.6% | SN12C renal; 10 µM unless noted 26.7% | UO-31 renal; 10 µM unless noted 21% | TK-10 renal; 10 µM unless noted 26.2% | ACHN renal 28.4% | CAKI-1 renal 31.4% | CCRF-CEM leukemia 21.1% | RPMI-8226 leukemia; 10 µM unless noted 26% | OVCAR-8 ovarian; 10 µM unless noted 27.9% | OVCAR-5 ovarian; 10 µM unless noted 39.1% | SK-OV-3 ovarian; 10 µM unless noted 28.3% | OVCAR-3 ovarian; 10 µM unless noted 21.5% | NCI/ADR-RES ovarian; 10 µM unless noted 33.3%
